Shiga inhibitor: Shiga toxin inhibition; Vero cells, Shiga toxin protein synthesis inhibition reporter; inhibition, % at 38.7 µM; actives 9.2% (n = 290,000); in the data active = inhibition mostly above about 28%, no sharp cut-off; inactive = mostly below about 43%; note: 0% is about no effect
Giardia FBPA inh-1: inhibitors of Giardia lamblia fructose-1,6-bisphosphate aldolase; A8B2U2; purified Giardia FBPA; Potency, µM (series often up to 59.6 µM), without a hit: top-dose activity, negative = inhibition, most hits filed as inhibitors; actives 0.71% (n = 290,000); note: potency is the fitted concentration of half-maximal effect; % is set by controls: 0 for no effect and ±100 for the full control effect; nearly all actives have a fitted effect of over 55% in size
Target sequence (A8B2U2 whole entry, looked up): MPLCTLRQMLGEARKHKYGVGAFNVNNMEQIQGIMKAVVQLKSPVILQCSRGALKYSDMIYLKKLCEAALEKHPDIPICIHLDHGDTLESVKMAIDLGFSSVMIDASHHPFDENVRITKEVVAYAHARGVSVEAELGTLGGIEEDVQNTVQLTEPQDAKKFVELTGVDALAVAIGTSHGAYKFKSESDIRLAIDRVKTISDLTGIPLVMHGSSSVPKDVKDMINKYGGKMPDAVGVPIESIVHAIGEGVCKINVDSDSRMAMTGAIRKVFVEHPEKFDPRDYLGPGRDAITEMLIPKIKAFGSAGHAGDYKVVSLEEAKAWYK
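Giardia FBPA (40 nM reagent) was preincubated 10 min at RT with compound (up to 57.5 uM final), then substrate plus GAPDH/TPI/NAD/arsenate coupling system with diaphorase/resazurin was added; resorufin fluorescence (525/598 nm) was read after 20 min.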
LmPK inh: blocks Leishmania mexicana pyruvate kinase activity. actives 0.37% (n = 290,000). purified LmPK, Kinase-Glo ATP luminescence, 1 h. Potency, µM (titrated, usually from 57.5 µM), without a hit: top-dose activity change, negative = inhibition, actives largely listed as inhibitors. Q27686; note: potency is the fitted concentration of half-maximal effect; % is set by controls: 0 for no effect and ±100 for the full control effect
Target sequence (Q27686 whole entry, looked up): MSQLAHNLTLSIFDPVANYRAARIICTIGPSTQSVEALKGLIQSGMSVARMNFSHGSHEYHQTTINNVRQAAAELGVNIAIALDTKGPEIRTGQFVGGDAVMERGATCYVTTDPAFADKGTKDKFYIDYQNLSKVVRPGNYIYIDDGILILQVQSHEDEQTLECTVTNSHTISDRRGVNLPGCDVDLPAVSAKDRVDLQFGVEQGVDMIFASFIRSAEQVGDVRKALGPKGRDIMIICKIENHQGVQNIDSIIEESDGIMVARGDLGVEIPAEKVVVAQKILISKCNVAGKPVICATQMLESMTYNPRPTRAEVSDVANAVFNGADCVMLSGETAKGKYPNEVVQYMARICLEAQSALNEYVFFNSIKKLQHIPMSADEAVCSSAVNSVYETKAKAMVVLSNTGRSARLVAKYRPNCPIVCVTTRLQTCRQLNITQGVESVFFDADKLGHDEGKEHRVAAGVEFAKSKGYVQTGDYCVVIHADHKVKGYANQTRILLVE
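0.1 nM LmPK, 0.5 mM PEP, 0.1 mM ADP; 50 mM imidazole pH 7.2, 7 mM MgCl2, 50 mM KCl; 1 h RT. Kinase-Glo luminescence readout, normalized to no-enzyme (full inhibition) and uninhibited wells.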
CHX counter: counter-screen hit for Shiga toxin inhibitors, cycloheximide | cell reporter, cycloheximide protein synthesis inhibition counterscreen | max response, % | actives 12% (n = 300,000); in the data active = max response mostly above about 13%, no sharp cut-off; inactive = mostly below about 14%; note: read at 38.3 µM for the half of the compounds with a filed dose; 0% is about no effect
Tb PYK inh: blocks Trypanosoma brucei pyruvate kinase | TbPYK enzyme, Kinase-Glo Plus ATP luminescence, 45 min | Potency, µM (titrated, usually from 76.8 µM), without a hit: top-dose activity, negative = inhibition, hits mostly inhibitors | actives 0.12% (n = 410,000) | AID 624173; note: potency is the fitted concentration of half-maximal effect; % is set by controls: 0 for no effect and ±100 for the full control effect; nearly all actives have a fitted effect of over 50% in size
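T. brucei PYK with substrate was exposed to pin-transferred compounds across a concentration series, then started with 130 uM ADP (final). After 45 min at room temperature, Kinase-Glo Plus luminescence was read, normalized and curve-fitted.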
Sm TGR block: blocks Schistosoma mansoni thioredoxin glutathione reductase. purified TGR, DTNB reduction, TNB absorbance 405 nm. Potency, µM (series often up to 114 µM), for inactives: at the top dose activity change, negative = inhibition, most hits filed as inhibitors. actives 3% (n = 360,000). AID 485364; note: potency is the fitted concentration of half-maximal effect; % is set by controls: 0 for no effect and ±100 for the full control effect; nearly all actives have a fitted effect of over 60% in size
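TGR 20 nM + NADPH 100 uM (dispensed conc.), cpd preinc 15 min RT; start with NADPH (500 uM addition) then DTNB (15 mM addition). Kinetic TNB absorbance, 405 nm filter. Four-parameter Hill fit across titration.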
Giardia growth: inhibitors of Giardia lamblia growth | AID 2785 | Potency, µM (doses to about 57.5 µM), for inactives: at the top dose activity change, negative = inhibition, hits mostly inhibitors | Giardia lamblia trophozoite growth inhibition | shares compounds with Giardia FBPA inh-1 | actives 5% (n = 1,500);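 note: potency is the fitted concentration of half-maximal effect; trophozoites exposed to compound for 48 h at 37 °C; % is set by controls: 0 for no effect and ±100 for the full control effect; nearly all actives have a fitted effect of over 70% in size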
Mammal cell tox: toxic to mammalian cells in Giardia aldolase counter-screen | shares compounds with Giardia FBPA inh-1 | mammalian cell viability counter-screen, qHTS | Potency, µM (series often up to 57.5 µM), without a hit: at the top dose viability change, negative = toxicity, actives largely listed as inhibitors | actives 4% (n = 1,500) | AID 2786;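 note: Chinese hamster ovary cells used as mammalian cytotoxicity surrogate; viability measured as cellular ATP by luminescence; potency is the fitted concentration of half-maximal effect; compound exposure lasted 48 h before reading; % is set by controls: 0 for no effect and ±100 for the full control effect; nearly all actives have a fitted effect of over 60% in size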
Giardia FBPA inh-2: confirmation of Giardia fructose-bisphosphate aldolase inhibitors; Potency, µM (titrated, usually from 57.5 µM), for inactives: at the highest dose activity change, negative = inhibition, usual class: inhibitors; actives 5% (n = 1,500); purified Giardia aldolase enzyme activity, qHTS; shares compounds with Giardia FBPA inh-1; note: potency is the fitted concentration of half-maximal effect; % is set by controls: 0 for no effect and ±100 for the full control effect; nearly all actives have a fitted effect of over 45% in size
Rabbit aldolase: blocks rabbit muscle aldolase in Giardia aldolase selectivity test; AID 2794; actives 4% (n = 1,500); shares compounds with Giardia FBPA inh-1; Potency, µM (highest dose often 57.5 µM), inactives show at the top dose activity, negative = inhibition, actives largely listed as inhibitors; Rabbit muscle FBPA enzyme inhibition, selectivity counter-screen; note: potency is the fitted concentration of half-maximal effect; % is set by controls: 0 for no effect and ±100 for the full control effect; nearly all actives have a fitted effect of over 60% in size
GAPDH coupling: counter-screen for Giardia aldolase inhibitors: GAPDH coupling enzyme. shares compounds with Giardia FBPA inh-1. Potency, µM (series often up to 57.5 µM), without a hit: at the top dose activity change, negative = inhibition, usual class: inhibitors. actives 6% (n = 1,500). GAPDH coupling enzyme counterscreen, biochemical, qHTS; note: potency is the fitted concentration of half-maximal effect; % is set by controls: 0 for no effect and ±100 for the full control effect; nearly all actives have a fitted effect of over 55% in size
The depositor's hits bear a star; i = inactive; ? = inconclusive; . = no result shown; [ ] = dose if it differs, or a comment. The entries come from a sample that favours hits as a whole. Unless noted, calls come from the whole dose curve; as a rule, active = well fitted curve in the direction sought with a large enough effect; inconclusive = small, poorly fitted or top-dose-only effect, or another doubt; inactive = no such curve, though single readings can be large; an effect the other way counts as inactive or inconclusive.

SMILES	Shiga inhibitor	Giardia FBPA inh-1	LmPK inh	CHX counter	Tb PYK inh	Sm TGR block	Giardia growth	Mammal cell tox	Giardia FBPA inh-2	Rabbit aldolase	GAPDH coupling
CCOC(=O)Cc1csc(NS(=O)(=O)c2ccc(NC(C)=O)cc2)n1	-7	14µM*	-3%	-2	9%	-9%	0%	16%	8%	15%	17%
O=c1ccc2cc3c([nH]c4ccc(Br)cc43)oc-2c1O	-20	14µM*	-8%	0	.	56µM*	20%[10.4 µM]	7%	10µM*	8.9µM*	10µM*
CC(C(Sc1ccccc1N)c1ccccc1)[N+](=O)[O-] (stereo not drawn)	61*	20µM*	6%	32*	25µM*	0%	?	32µM*	5%	9%	-4%
COc1ccc(CN(C)CC(=O)Nc2sc3c(c2C#N)CCC3)c(OC)c1	1	18µM*	-1%	4	-6%	-6%	17%[10.4 µM]	3%	2%	11%	-6%
CCNC(=O)C1CCCN1C(=O)C(CCCN=C(N)N)NC(=O)C(CC(C)C)NC(=O)C(Cc1cn(Cc2ccccc2)cn1)NC(=O)C(Cc1ccc(O)cc1)NC(=O)C(CO)NC(=O)C(Cc1c[nH]c2ccccc12)NC(=O)C(Cc1cnc[nH]1)NC(=O)C1CCC(=O)N1 (stereo not drawn)	-8	10µM*	-6%	-3	-1%	-13%	16%[38.3 µM]	2%	-4%	13%	0%
Cc1cc(C)n2nc3ccccc3c2n1	12	4%	2%	2	-1%	2%	.	.	.	.	.
O=C(CSc1n[nH]c(-c2cccnc2)n1)Nc1ccc(Br)cc1	-7	14µM*	4%	-3	14%	-5%	?	25%	13%	6%	24%
COc1cc(C(=O)NC(=S)N2C[C@H]3C[C@H](C2)c2cccc(=O)n2C3)cc(OC)c1OC	-12	11µM*	-3%	-3	-7%	-17%	11%[10.4 µM]	17%	3%	10%	9%
COCCCN(C(=O)CSc1nc2ccccc2c(=O)n1C)c1c(N)n(Cc2ccccc2)c(=O)[nH]c1=O	.	.	.	.	2%	.	.	.	.	.	.
COC(=O)c1cc(-c2c(C)oc3cc(OC)ccc3c2=O)c(C)o1	-14	6%	6%	2	2%	1%	.	.	.	.	.
Cc1ccc(Cl)cc1NC(=O)c1cc(CN2CCCC2)on1	.	.	.	.	0%	-3%	.	.	.	.	.
CC(C)C[C@H](NC(=O)[C@@H](Cc1c[nH]c2ccccc12)NC(=O)[C@@H](Cc1ccc(O)cc1)NC(=O)[C@@H](CO)NC(=O)[C@@H](Cc1c[nH]c2ccccc12)NC(=O)C(Cc1cnc[nH]1)NC(=O)C1CCC(=O)N1)C(=O)N[C@@H](CCCN=C(N)N)C(=O)N1CCC[C@@H]1C(=O)NCC(N)=O (stereo partly drawn)	.	.	.	.	-2%	.	.	.	.	.	.
CCc1n[nH]c2c1/C(=N\O)CC(c1ccccc1)C2 (stereo not drawn)	20	1%	-5%	12	10%	1%	.	.	.	.	.
COCC1CCCN(C(=O)c2cc(COc3ccc(C(C)=O)cc3)on2)C1 (stereo not drawn)	.	.	.	.	2%	.	.	.	.	.	.
O=C1NC[C@@H](CCCCN2C[C@H](Cc3ccc(O)cc3)N(CCc3ccccc3)C(=O)C2=O)N(CCc2ccccc2)C1=O	.	.	.	.	-2%	.	.	.	.	.	.
O=C(NC1CC(=O)N(c2cccc(F)c2)C1)c1ccc(Br)o1 (stereo not drawn)	.	.	.	.	3%	-3%	.	.	.	.	.
Oc1[nH]c2ccccc2c1N=NC(=S)N1CCOCC1	58	18µM*	22µM*	16*	?	-19%	2%[10.4 µM]	40µM*	10%	0%	-8%
CCOC(=O)Cc1csc(NC(=S)NC(=O)c2ccc(Cl)cc2)n1	-8	?	-14%	-3	2%	-34%	.	.	.	.	.
O=C1CC(Nc2ccccc2)C(=O)N1c1ccc(N2CCOCC2)cc1 (stereo not drawn)	2	-13%	2%	3	2%	-33%	.	.	.	.	.
CC1CCCN(C(=O)CSc2nnc(-c3ccc(O)cc3)o2)C1 (stereo not drawn)	28	1%	-14%	-1	-1%	3%	.	.	.	.	.
Cc1ccc(C(=O)NCc2ccncc2)cc1S(=O)(=O)N1CCCCC1	15	.	1%	-1	3%	-1%	.	.	.	.	.
Cc1oc2ccc(O)c(CN3CCN(Cc4ccccc4)CC3)c2c1C(=O)Nc1ccccc1	.	.	.	.	-5%	-14%	.	.	.	.	.
COc1ccc(CN2CCN(Cc3ccccc3F)CC2)cc1OC	-4	16µM*	1%	-1	17%	13%	0%	9%	-7%	7%	-16%
COc1ccc(NC(=O)c2ccc(-c3nc(CSc4ccccc4)c(C)o3)cc2)c(OC)c1	.	.	.	.	-1%	-25%	.	.	.	.	.
Cc1ccc(NC(=O)NC2CC(=O)N(c3ccc4c(c3)OCCO4)C2)cc1F (stereo not drawn)	.	.	.	.	-2%	-27%	.	.	.	.	.
SMILES	Shiga inhibitor	Giardia FBPA inh-1	LmPK inh	CHX counter	Tb PYK inh	Sm TGR block	Giardia growth	Mammal cell tox	Giardia FBPA inh-2	Rabbit aldolase	GAPDH coupling
NN1C(=O)/C(=C2/Sc3ccccc3N2CCCS(=O)(=O)O)SC1=S	33	18µM*	-9%	12	-5%	9%	14%[10.4 µM]	15%	11%	8%	-9%
CN(C)CCn1c(NCc2ccc3c(c2)OCO3)nc2ccccc21	-4	28µM*	-1%	-3	-5%	-10%	?	-14%	5%	6%	9%
CCN(CC)S(=O)(=O)c1cccc(C(=O)OCC(=O)NCCN2C(=O)CSC2=O)c1	.	.	.	.	-5%	-8%	.	.	.	.	.
CC[C@H](C)C(=O)O[C@H]1CCC=C2C=C[C@H](C)[C@H](CC[C@@H]3C[C@H](O)CC(=O)O3)C21 (stereo partly drawn)	.	-2%	.	.	.	.	.	.	.	.	.
NNc1ccc(Cl)nn1	24	20µM*	0%	22*	-3%	8%	12%	-1%	-5%	0%	-17%
Cc1cccc(N(CC(=O)N/N=C/c2cc([N+](=O)[O-])ccc2Cl)S(C)(=O)=O)c1C	-4	18µM*	1%	-2	-4%	-6%	-3%[38.3 µM]	1%	-16%	-17%	?
Cc1noc(C)c1C(=O)N1CCC[C@@]2(CCN(C(=O)NC(C)C)C2)C1	.	5%	.	.	1%	.	.	.	.	.	.
COc1ccccc1OCC#CCN1CCOCC1	11	11µM*	0%	-4	36%	11µM*	5%[10.4 µM]	0%	1%	2%	14%
COc1cc2c(cc1OC)[C@@H]1O[C@](c3ccsc3)(C2)Oc2cc(C)n(-c3ccccc3)c(=O)c21	i	10%[12.9 µM]	-5%[11.5 µM]	-1	.	-16%[22.9 µM]	.	.	.	.	.
O=C(NNC(=S)Nc1ccc(Cl)c(Cl)c1)c1ccccn1	87*	14µM*	0%	37*	-4%	.	-15%[10.4 µM]	?	28%	15%	18%
C=CCNC(=S)N1CCN(CCN=CC2=C(O)CC(c3cccs3)CC2=O)CC1 (stereo not drawn)	30	-10%	-4%	10	-2%	-7%	.	.	.	.	.
